ADAM17 inh = ADAM17 inhibitors, primary screen, biochemical, QFRET; actives 0.83% (n = 370,000); inhibition, % at 6.95 µM; recombinant ADAM17, EDANS/DABCYL FRET peptide cleavage; Disintegrin and metalloproteinase domain-containing protein 17 (Homo sapiens), P78536;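 active means inhibition above the mean of compounds lying between control limits plus 3 SD, set per campaign, cut at about 8.5% in these data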;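 further: 0% = DMSO-only wells as the low control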
Target sequence (P78536 215-824 limits assumed): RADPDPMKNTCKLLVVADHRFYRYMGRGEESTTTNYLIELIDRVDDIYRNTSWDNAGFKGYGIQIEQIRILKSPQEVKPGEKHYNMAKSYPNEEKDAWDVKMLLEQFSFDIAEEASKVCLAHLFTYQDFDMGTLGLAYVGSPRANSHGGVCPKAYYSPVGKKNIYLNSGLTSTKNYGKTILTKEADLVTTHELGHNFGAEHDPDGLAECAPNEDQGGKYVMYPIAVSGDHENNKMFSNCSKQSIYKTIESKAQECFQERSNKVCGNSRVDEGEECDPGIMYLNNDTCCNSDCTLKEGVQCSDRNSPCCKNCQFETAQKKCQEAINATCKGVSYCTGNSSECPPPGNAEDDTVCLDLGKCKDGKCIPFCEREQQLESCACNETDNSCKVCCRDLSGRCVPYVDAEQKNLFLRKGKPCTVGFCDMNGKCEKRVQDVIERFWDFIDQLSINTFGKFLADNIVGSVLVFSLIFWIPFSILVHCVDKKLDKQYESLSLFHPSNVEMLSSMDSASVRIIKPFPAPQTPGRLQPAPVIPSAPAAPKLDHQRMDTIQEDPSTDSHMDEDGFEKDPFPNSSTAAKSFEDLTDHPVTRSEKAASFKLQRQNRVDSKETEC
rCAG binder = binders of r(CAG) RNA repeats, primary screen, biochemical, fluorescence; r(CAG) RNA repeat, TO-PRO-1 dye displacement fluorescence; inhibition, % at 3 µM; actives 1.3% (n = 370,000);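 active means inhibition above the plate cutoff, the mean of all test compounds on that plate plus 3 SD, cut at about 35% in these data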;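 further: 0% = DMSO alone and 100% = 100 µM mitoxantrone as full dye displacement; higher means more dye released from RNA so lower well fluorescence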
ADAM10 inh = human ADAM10 inhibitors, primary screen, biochemical, QFRET, HTS. Disintegrin and metalloproteinase domain-containing protein 10 (Homo sapiens), O14672. recombinant ADAM10, EDANS/DABCYL FRET peptide cleavage, 3 h. inhibition, % at 7 µM. actives 0.62% (n = 370,000). AID 720582, 2013;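 active means inhibition above a per-campaign cutoff equal to the mean of compounds falling between control-based bounds plus 3 SD, cut at about 20% in these data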;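 further: 0% = DMSO wells while the 100% control is not disclosed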
AHR activator = AHR activators, primary screen, cell-based, luminescence, luciferase reporter, human | AHR-responsive luciferase reporter cells | AID 2796, 2010 | activation, % at 5 µM | actives 2.5% (n = 320,000); in the data active means activation above about 47%;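 further: 0% = vehicle wells and 100% = reference agonist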
proKLK7 act = proKLK7 zymogen activators, primary screen, biochemical, fluorescence intensity. actives 0.9% (n = 370,000). activation, % at 7 µM. purified proKLK7, EDANS-DABCYL substrate fluorescence; 100% is mature enzyme control, 0% vehicle. AID 652039, 2013;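 active means activation above the mean of all tested compounds plus 3 SD, computed per campaign excluding outliers beyond control limits, cut at about 13% in these data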
GRIN3A LBD mod = binders of NR3A ligand-binding domain, primary screen, biophysical, differential scanning fluorimetry, uHTS | AID 1259313, 2017 | actives 2.5% (n = 340,000) | NR3A LBD differential scanning fluorimetry, Tm shift; 0% = protein alone, 100% = glycine-bound protein | Tm shift relative to glycine control, % at 25 µM | Glutamate receptor ionotropic, NMDA 3A (GRIN3A) ligand-binding domain;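 active means melting temperature shift of at least 10% of the positive control shift, at one fixed dose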
proKLK7 act conf = proKLK7 zymogen activators, confirmation, biochemical, fluorescence intensity, triplicate; shares compounds with proKLK7 act; purified proKLK7, EDANS-DABCYL substrate fluorescence; scaled: vehicle 0, mature enzyme 100; activation, % at 7 µM; actives 68% (n = 3,200); AID 686949, 2013;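 active means activation, as change over the incubation, above the mean of all tested compounds plus 3 SD, cut at about 13% in these data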
EDANS interfere = EDANS-DABCYL substrate optical interference, artefact control for kallikrein-7 zymogen activator project, biochemical, fluorescence intensity, high throughput | shares compounds with proKLK7 act | no enzyme, 4 h; solvent 0%, active enzyme control 100% | activation, % at 7 µM | actives 80% (n = 3,200);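 active means activation above the all-compound mean plus 3 SD, ignoring values outside control-based bounds, cut at about 4.8% in these data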;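 further: value is the 4 h activation minus the activation read at time zero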
K7 EDANS ctr = EDANS fluorescence interference in dose response, no enzyme | shares compounds with proKLK7 act | EDANS-DABCYL peptide fluorescence interference | EC50, µM | actives 20% (n = 250);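 active means compounds that raise the fluorescence signal in this interference counterscreen, with EC50 at or below 10 µM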;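 further: intact quenched peptide substrate alone read at 355 nm excitation and 520 nm emission; signal is fluorescence gain from T0 to T4 after four hours at room temperature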
The depositor's hits bear a star; i = inactive; . = not tested or not shown. This is a sample that favours compounds with a hit; in the whole collection about 7% have one here.

SMILES	ADAM17 inh	rCAG binder	ADAM10 inh	AHR activator	proKLK7 act	GRIN3A LBD mod	proKLK7 act conf	EDANS interfere	others
Cc1nc(NS(=O)(=O)c2ccccc2)sc1C(=O)NNS(=O)(=O)c1ccccc1	-4	17	1	4	0	1	.	.
CCc1c(C)c2ccc(O)c(CN(C)C)c2oc1=O	i	6	i	1	56*	0	65*	65*
Nc1[nH]c(C(=O)c2ccccc2)c(-c2ccc(F)cc2)c1C(=O)c1c[nH]c2ccccc12	5	13	-11	.	-1	.	.	.
COC(=O)C1Cc2c([nH]c3ccccc23)CN1 (centres undefined)	-60	2	-259	44	19*	4	11	8.9*
Cc1ccc(C2C=C(c3ccccc3OC(F)F)Nc3ncnn32)cc1 (centres undefined)	-150	1	-444	8	18*	-1	76*	80*
COCc1cc(C)nc2sc(C(=O)Nc3ccc(C(=O)OC)cc3)c(N)c12	-8	1	-30	1	2	-3	.	.
S=C(Nc1ccc2nc(-c3ccccn3)c(-c3ccccn3)nc2c1)N1CCCCC1	.	.	.	.	.	-2	.	.
CCN(CC(=O)NCc1ccc(F)cc1)C(=O)COc1ccccc1[N+](=O)[O-]	-1	-1	-8	5	31*	0	-1	0
O=C(O)CNC(=O)CC1S/C(=N/N=C/c2ccccc2O)NC1=O (centres undefined)	-19	-1	-52	0	21*	-5	34*	41*
O=C(N=C1N(CC2CC2)CC2(C=C3CCCCC3n3c(=O)n(-c4ccccc4)c(=O)n32)N1C(=O)OCc1ccccc1)c1ccccc1 (centres undefined)	4	10	7	.	0	.	.	.
CC(c1ccccc1)C1CC(=O)N(Cc2ccco2)C1=O (centres undefined)	-2	13	-4	0	119*	1	2	0
COc1ccc(-c2csc(NC(=S)NC(=O)c3ccco3)n2)cc1Br	1	4	-2	-1	1	-3	.	.
CC(=O)Nc1nc2n(n1)C(c1ccc(F)cc1)C=C(c1ccccc1)N2 (centres undefined)	-86	-6	-250	4	22*	-3	-23	0
CCCCN(C(=O)NC(=O)Nc1ccc(C)cn1)S(C)(=O)=O	-87	1	-261	-1	19*	-1	4	3
CC1=C(C#N)C(c2cccnc2)C2=C(CC(c3ccc(Cl)cc3)CC2=O)N1 (centres undefined)	-496	-3	i	-3	13*	0	2	9.2*
COc1ccc2[nH]c(=O)c(C(c3nnnn3CC3CCCO3)N3CCc4ccccc4C3)cc2c1 (centres undefined)	-110	0	i	5	20*	0	11	9.9*
CCC[C@H]1CN(c2ccc(Br)cc2)C(=O)[C@@H]1CC(=O)Nc1ccc(OC)cc1	-2	5	-8	.	0	.	.	.
CCOc1ccc(CCNC(=O)c2[nH]c(C)c(C(C)=O)c2C)cc1OCC	2	0	-6	19	1	1	.	.
CN1CCN(NC(=O)c2cc(-c3ccc(Cl)s3)nc3ccccc23)CC1	-387	1	i	0	26*	4	-33	-24
Cc1noc(C)c1NC(=O)N(C)C[C@H]1OCc2cn(nn2)CCCC(=O)N([C@H](C)CO)C[C@@H]1C	-2	0	-14	.	0	.	.	.
Cc1ccc(CSc2nnc(-c3ccc4c(c3)OCO4)o2)cc1	-1	2	9	20	0	-3	.	.
Cc1ccccc1Cn1cc(COC(=O)N(C)Cc2ccccc2)nn1	-8	1	-3	.	0	.	.	.
C#CCCC(=O)O[C@H]1CCC[C@@]2(C(=O)N(Cc3ccccc3)c3ccccc32)[C@H]1NC(=O)CCc1ccccc1	5	3	17	.	0	.	.	.
O=c1c(-c2ccc(Cl)cc2)coc2c(CN3CCCCC3)c(O)ccc12	-178	1	i	-1	14*	0	22*	27*
CCC(C)(C)C1CCC(=NNC(=S)Nc2ccccc2)CC1 (centres undefined)	-6	0	-2	6	0	-2	.	.
SMILES	ADAM17 inh	rCAG binder	ADAM10 inh	AHR activator	proKLK7 act	GRIN3A LBD mod	proKLK7 act conf	EDANS interfere	others
OCCNc1nc(-c2cccnc2)nc2ccccc12	-4	0	-4	31	0	1	.	.
O=C(COC(=O)c1ccccc1NCCO)NCC1CCCCC1	-440	2	i	1	21*	0	5	5.2*
Cc1ccc(S(=O)(=O)c2c(N)n(Cc3ccco3)c3nc4ccccc4nc23)cc1	-499	11	i	1	-32	2	.	.
Cc1cc(-c2n[nH]c(=S)n2N=Cc2c3ccccc3cc3ccccc23)n[nH]1	-8	11	-35	.	-19	.	.	.
CCC1(C)Cc2ccccc2-c2nc(NCCO)[nH]c(=O)c21 (centres undefined)	i	0	i	2	23*	0	-24	-31
Cc1coc2c1c(C)cc1oc(=O)c(CC(=O)NCC(=O)O)c(C)c12	-374	6	i	.	16*	1	57*	59*
Nc1nc2nccc(-c3ccco3)n2n1	i	0	i	1	17*	0	15*	27*
CC1CCCCC1NS(=O)(=O)CCNC(=O)c1ccc2c(c1)OCO2 (centres undefined)	-7	-6	-8	5	0	0	.	.
Cc1cccn2c(=O)c3cc(C(N)=S)c(=N)n(CCCOC(C)C)c3nc12	-336	6	i	21	46*	-3	5	5.7*
CC(C)(C)C(=O)Nc1ccc(/C=C/C(=O)c2ccco2)cc1	-70	-2	-176	16	78*	-9	53*	48*
Clc1ccc(C#Cc2cccnc2)cc1	-4	2	-6	-7	0	0	.	.
COC(=O)[C@]12C[C@H](CC(=O)NCc3ccc(C)o3)C(=O)N(Cc3cccc4ccccc34)C1=C[C@H](C(C)(C)C)O[C@@H]2C	4	5	5	.	1	.	.	.
CCNC(=O)/C(C#N)=C/c1c(N2CCN(c3ccc(OC)cc3)CC2)nc2c(C)cccn2c1=O	-25	0	-63	22	1	4	.	.
